Assay outcomes as filed in PubChem BioAssay.
The list is not random: actives were taken first. Their share in the collection is about 3.4%.
FBW7 activator: FBW7 E3 ligase activators, primary screen, biochemical, AlphaScreen, human. 650,000 compounds, 0.13% hits. normalized activity (activation), % at 26.1 µM. AlphaScreen FBW7–phospho-cyclin E peptide binding, activator screen. F-box/WD repeat-containing protein 7 (Homo sapiens), Q969H0; in the data active means normalized activity above about 1.9%;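 further: purified mutant Fbw7 with reduced substrate affinity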
TEAD-YAP inh: TEAD-YAP interaction inhibition, primary screen, TEAD-YAP interaction inhibitor project, luminescence, HEK-TIYL cells; TEAD-Gal4/YAP UAS-luciferase luminescence; inhibition, % at 9.12 µM; 640,000 compounds, 1.4% hits; in the data active means inhibition above about 32%;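 further: 0% = median of test compound wells and 100% = reference inhibitor wells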
GPR151 activ: activators of human GPR151, primary screen, cell-based, PathHunter beta-arrestin, luminescence | G-protein coupled receptor 151 (Homo sapiens), Q8TDV0 | PathHunter beta-arrestin GPR151 cells | activation, % at 11.2 µM | 650,000 compounds, 1% hits; in the data active means activation above about 4.9%;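 further: 0% = median of compound wells and 100% = cells with positive control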
Target sequence (Q8TDV0 whole entry, looked up): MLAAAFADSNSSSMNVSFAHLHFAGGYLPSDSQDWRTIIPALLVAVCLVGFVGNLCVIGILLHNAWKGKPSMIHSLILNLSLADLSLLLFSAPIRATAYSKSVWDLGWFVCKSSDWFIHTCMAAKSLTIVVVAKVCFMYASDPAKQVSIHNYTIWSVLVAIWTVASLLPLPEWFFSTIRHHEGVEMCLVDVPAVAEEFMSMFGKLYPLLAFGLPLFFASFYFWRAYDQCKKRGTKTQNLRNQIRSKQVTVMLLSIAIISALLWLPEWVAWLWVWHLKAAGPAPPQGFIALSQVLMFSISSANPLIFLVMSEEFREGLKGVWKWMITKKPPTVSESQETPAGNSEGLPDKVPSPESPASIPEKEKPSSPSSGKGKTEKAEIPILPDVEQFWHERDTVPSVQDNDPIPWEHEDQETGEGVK
MITF primary: MITF inhibitors, primary screen, biochemical, AlphaScreen, human; AID 1259374, 2018; inhibition, % at 2.6 µM; AlphaScreen MITF homodimerization, bead proximity signal; 650,000 compounds, 0.91% hits; Microphthalmia-associated transcription factor (Homo sapiens), O75030; in the data active means inhibition above about 50%;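 further: 0% = vehicle wells with protein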
GPR151 confirm: GPR151 activators, triplicate retest, confirmation, cell-based, PathHunter beta-arrestin, luminescence. AID 1508609, 2020. 6,700 tested, under 10 active. GPR151 PathHunter beta-arrestin cells, 90 min; % of EA-reagent control over plate median. shares compounds with GPR151 activ. activation, % at 11.2 µM;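 active means mean percent activation across replicates above the confirmation screen cutoff of 4.91%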
GPR119 ag: GPR119 activators in beta-arrestin cells, counter-screen for GPR151 activator project, cell-based, PathHunter beta-arrestin, luminescence, triplicate. 90 min; 0 = compound-well median, 100 = enzyme-acceptor control. AID 1508611, 2020. 6,700 compounds, 0.3% hits. activation, % at 11.2 µM. shares compounds with GPR151 activ;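 active means mean percent activation in the counterscreen above 29.09%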;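 further: counterscreen on off-target GPR119 to flag nonselective hits from the GPR151 activator screen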
Numbers without * were called inactive; . = not tested or not shown.

SMILES	FBW7 activator	TEAD-YAP inh	GPR151 activ	MITF primary	GPR151 confirm	GPR119 ag
Fc1ccc(-c2cc(N3CCC4(CC3)OCCO4)nc(-c3cccnc3)n2)cc1	-0.1	10.6	2.5	0.9	.	.
COc1ccc(CCC(=O)Nc2nc3c(s2)C(=O)CC(C)(C)C3)cc1	0.4	14.2	6.5*	-6.7	-0.4	-7.4
COc1cccc2cc(-c3ccc4c(c3)OCO4)c(=O)oc12	-0.3	-51.8	5.2*	-10.7	-1.2	-11.7
Cc1nn(-c2ccccc2)c2sc(C(=O)NCCOC(=O)COc3ccccc3)cc12	0.1	-14.0	2.6	13.8	.	.
COc1ccccc1OCCOc1ccc(/C=C2/C(=N)N3N=C(Cc4ccccc4)SC3=NC2=O)cc1	-0.1	8.0	-0.4	12.2	.	.
CNCc1ccc(-c2ccc(Cl)cc2)o1	0.0	-8.6	5.0*	14.1	0.1	-4.2
CC(C)c1ccc(NC(=O)CSc2nc3cc4c(cc3c(=O)n2CCC2=CCCCC2)OCO4)cc1	-0.2	3.5	5.9*	-4.0	-0.6	7.2
CCOc1ccc(C(=O)N2CCC3(CC2)OCCN3S(=O)(=O)c2ccc(OC)cc2)cc1	0.2	14.7	-1.0	22.7	.	.
COc1cc([N+](=O)[O-])ccc1NC(=O)COC(=O)C(CC(C)C)NC(N)=O (centres undefined)	0.5	-5.2	5.3*	3.8	0.4	-1.5
O=C(Nc1cc(-c2ccncc2)c[nH]c1=O)c1cccc2c1OCCO2	0.2	-0.8	1.7	-0.6	.	.
Cc1ccc(OCC(=O)N2CCN(C(=O)COc3ccc4ccccc4c3)CC2)cc1	0.0	-4.2	-0.5	-2.5	.	.
Cc1cc(C)c(/C=C2\SC(N)=NC2=O)c(C)c1	0.2	-3.2	7.8*	-4.0	-0.1	-1.4
Cc1nnc(SCc2ccc(F)cc2)[nH]c1=O	-0.1	-3.7	11.2*	-4.5	-1.1	5.1
CCn1c(CNC(=O)c2ccccc2F)nnc1SCC(=O)Nc1ccc(OC)cc1	-0.3	1.4	1.1	4.2	.	.
COc1ccc(-c2cc(C(=O)N3CCCCC3C)[nH]n2)cc1 (centres undefined)	0.1	-39.8	5.3*	-4.8	-0.7	-9.3
O=S(=O)(c1ccc(F)cc1)N1CCN(C2CCCC2)CC1	0.0	-1.9	2.8	37.4	.	.
COc1ccc(CNCc2ccc3ccccc3c2)cc1OC	-0.1	4.3	5.1*	34.4	0.7	0.6
S=C(c1cn(Cc2ccc(Cl)cc2)c2ccccc12)N1CCOCC1	-0.1	-4.7	0.7	3.8	.	.
CCCC(CCC)C(=O)Nc1ccncc1	1.1	-3.2	8.7*	11.0	1.0	5.2
COc1cc2c(cc1OC)CN(Cc1cccc([N+](=O)[O-])c1)CC2	0.0	-1.8	8.0*	11.5	0.5	13.0
O=c1oc2c(cc(NS(=O)(=O)c3ccccc3)c3ccccc32)s1	-0.1	-1.1	-0.3	-4.9	.	.
CCOc1ccc(NC(=O)c2cc([N+](=O)[O-])ccc2N2CCOCC2)cc1	0.0	6.3	3.0	-4.7	.	.
COc1cccc(C2=Nn3c(nnc3-c3ccccc3)SC2)c1	0.8	10.3	0.0	5.3	.	.
O=C(NC(=S)Nc1ccc2oc(-c3ccccc3)nc2c1)c1cncc(Br)c1	0.1	-3.0	0.3	3.7	.	.
CCN(CC)C(=O)C1CCCN(c2nc3ncnc(Nc4ccc(Oc5ccccc5)cc4)c3[nH]2)C1 (centres undefined)	-0.1	5.6	5.8*	7.1	0.8	6.6
SMILES	FBW7 activator	TEAD-YAP inh	GPR151 activ	MITF primary	GPR151 confirm	GPR119 ag
O=C(NC1CCCCC1)[C@H]1C=CCN1C(=O)C1CC1	0.1	0.9	7.4*	-26.2	0.2	0.5
COc1cc2sc(=NC(=O)C3COc4ccccc4O3)n(C)c2cc1OC (centres undefined)	0.1	6.2	6.6*	8.5	-1.2	3.5
c1ccc(-c2csc(N3CCN(c4ccccc4)CC3)n2)cc1	0.0	-7.5	0.1	5.3	.	.
Cc1ccc2occ(CN3CCN(c4ccccc4F)CC3)c(=O)c2c1	0.1	-1.2	-0.1	3.9	.	.
Cn1c(=O)n(C)c2cc(S(=O)(=O)Nc3cccc(C(F)(F)F)c3)ccc21	-0.2	0.7	5.1*	-11.6	-0.6	7.0
COC(=O)[C@@H]1CC[C@H](C)[C@@H](c2ccc(C)cc2)N1C(=O)c1ccc(/C=N/OC[C@@H](O)[C@H]2O[C@@H]3OC(C)(C)O[C@@H]3[C@H]2O)cc1	-0.1	.	6.7*	-2.7	0.6	10.6
